Results reported in PubChem BioAssay (NCATS).
Results filed as inconclusive are left out. Entries that show only a call come without a potency. Activity calls are given as the source filed them. The call rests on the fitted dose curve; in most records, active means well fitted cell-killing curve with a large enough effect; inconclusive means small, poorly fitted or top-dose-only effect, or effect the other way; inactive means flat fitted curve, though single readings scatter.
Potency means the concentration at half of the fitted maximal effect.

Assay: qHTS of pediatric cancer cell lines to identify multiple opportunities for drug repurposing: Confirmatory screen for Rh18 cells (AID 1347125); further: nearly all actives have a fitted effect of over 55% in size
Conditions: Rh18 rhabdomyosarcoma cells, viability; series mostly up to 45.9 µM
Procedure, shortened: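 Viability after 48 h compound treatment at 37C, 500-1,000 cells/well, read as ATP luminescence with CellTiter-Glo. Primary screens used 11-point (MIPE, 0.78 nM-46 µM) or 8-point (NPC, 0.59 nM-46 µM) final concentrations; follow-up screens used 11-point dilutions.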
In the case of `C=CC(=O)Nc1ccc2ncnc(Nc3ccc(OCc4cccc(F)c4)c(Cl)c3)c2c1`, the Potency is reported as 16.5 µM (active).
With `COc1ccc(C[C@@H](C)[C@@H](C)Cc2ccc(OC)c(OC)c2)cc1OC` the Potency was “inactive”.
In the case of `CC(=O)N1CCN(c2ccc(OCc3nn(C)c(C)c3-c3cccc4c(CCCOc5cccc6ccccc56)c(C(=O)O)n(Cc5cccnc5)c34)cc2)CC1`, the Potency is reported as “inactive”.
In the case of `COc1cccc2c1C(=O)c1c(O)c3c(c(O)c1C2=O)C[C@@](O)(C(=O)CO)C[C@@H]3O[C@H]1C[C@H](N)[C@H](OC2CCCCO2)[C@H](C)O1` (some centres undefined), the Potency is reported as 18.5 µM (active).
In the case of `O=C(Nc1cc2cc[nH]c2cn1)c1ccccc1`, the Potency is reported as 8.27 µM (active).
For `CC(=O)ON=C1C(c2c(O)[nH]c3cc(Br)ccc23)=Nc2ccccc21`, the Potency was 13.1 µM (active).
For `N#Cc1c(NC(=O)c2cccc3ccccc23)sc2c1CCCC2`, the Potency was “inactive”.
For `Cn1c(Nc2ccc(C(F)(F)F)cc2)nc2cc(Oc3ccnc(-c4ncc(C(F)(F)F)[nH]4)c3)ccc21`, the Potency was “inactive”.
In the case of `Cn1cnc(=N)c2[nH]cnc21`, the Potency is reported as “inactive”.
In the case of `Cc1cnc(Nc2ccc(N3CCN(C)CC3)cc2)nc1Nc1cccc(S(=O)(=O)NC(C)(C)C)c1`, the Potency is reported as 2.93 µM (active).
In the case of `CNC(=O)c1ccc(Nc2cc(Nc3ccccc3S(=O)(=O)C(C)C)c3cc[nH]c3n2)nc1`, the Potency is reported as 18.5 µM (active).
With `C=C1C(=CC=C2CCC[C@]3(C)[C@@H]([C@H](C)CCCC(C)(C)O)CC[C@@H]23)C[C@@H](O)C[C@@H]1O` the Potency was “inactive”.
In the case of `CCOC(=O)C1=C(C)NC(=S)NC1c1cccc(O)c1` (centres undefined), the Potency is reported as “inactive”.
With `O=C(NCc1ccccc1)[C@H](Cc1ccccc1)NC(=O)[C@@H]1O[C@@H]1C(=O)NCCc1ccc(O)cc1` the Potency was “inactive”.
